Activity calls are given as the source filed them.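 How the source made its calls, unless noted: active means inhibition above 20% together with a positive visual image hit; inconclusive means visual image hit but inhibition not above 20%; inactive means no visual image hit.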
Key:
[1] = inhibitors of TNFa-induced NFkB p65 translocation, primary screen, imaging, HUVEC, MLSMR starter and 10KST1 sets (AID 438); settings: HUVEC TNFa-induced p65 nuclear translocation; cell count: measured here: nuclei count (cytotoxicity indicator), at 2.08 µM; inhibition: at 2 µM, stronger effect = higher value, 0% TNFa-plus-vehicle, 100% no-TNFa wells;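 further: compound added about 3h40 before a 20 min TNFalpha stimulation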;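 on inhibition: signal is the nuclear over cytoplasmic p65 intensity ratio per well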
[2] = inhibitors of mutant huntingtin aggregation, primary screen, imaging, exon1htt(103Q)mCFP cells, high-content imaging (AID 483;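 active means visual image review flags a hit and inhibition of aggregation exceeds 20%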;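 further: compound exposure lasted 3 days before fixation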;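 on nuclei count: percent of the per-plate median nuclei count of sample wells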); settings: exon1htt(103Q)mCFP cell line, aggregate imaging, at 2 µM; inhibition of aggregation: stronger effect = higher value; nuclei count: measured here: cell count, toxicity
[3] = inhibitors of E-selectin induction by TNFa, primary screen, imaging, HUVEC, immunofluorescence, MLSMR starter and 10KST1 sets (AID 487;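 active means visually confirmed hit in the image check and inhibition above 20%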;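 on inhibition: signal is fraction of cell area covered by stained E-selectin grains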;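 on nuclei count: 100% = median nuclei count of all wells on the same plate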); settings: HUVEC TNFalpha-induced E-selectin immunofluorescence imaging, at 2 µM; inhibition: stronger effect = higher value; nuclei count: measured here: cell number, toxicity
[4] = target: Voltage-gated potassium channel subunit beta-2 (Rattus norvegicus) (UniProt P62483); assay: KvBeta enzyme negative modulators, primary screen, biochemical, NADPH fluorescence (AID 622;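 active means fluorescence slope higher than the sample average by over 3 SD, cut at about -0.22 in these data, passing the limit was not always enough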;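 further: slope of raw intensity against log time taken from 70 to 1610 s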); settings: recombinant KvBeta, 4-cyanobenzaldehyde reduction, at 10 µM, stronger effect = higher value
[5] = target: Voltage-gated potassium channel subunit beta-2 (Rattus norvegicus) (UniProt P62483); assay: KvBeta positive modulators, primary screen, biochemical, NADPH fluorescence (AID 623;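 active means NADPH fluorescence slope more negative than the mean of all samples by about 3 SD, 99.7% confidence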;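 further: fluorescence intensity change per second fitted from 20 to 320 s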); settings: Recombinant KvBeta, NADPH fluorescence decrease slope, 10 min; at 10 µM; stronger effect = lower value
[6] = target: Alpha-2C adrenergic receptor (Homo sapiens) (UniProt P18825); assay: modulators of alpha2C/GIRK thallium flux, primary screen, cell-based, HEK293 alpha2C/GIRK1/2 (AID 624;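 active means fluorescence slope after compound addition differing from the mean of all screened samples at 99.7% confidence, in either direction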;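 further: slope of fluorescence ratio to pre-addition baseline per second over 15 to 24 s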); settings: thallium flux BTC fluorescence, at 10 µM, actives lie on both sides
[7] = inhibitors of Sendai virus-induced IRF3 signaling, primary screen, TLR/RLR signaling modifier project, cell-based, Sendai virus stimulus, luciferase, 10K MLSCN set (AID 602276;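 active means inhibition at or above 50% at 10 µM; inactive means inhibition below 50%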;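 further: firefly luciferase from ISG56 promoter only with Renilla not read in this screen; 0% = Sendai virus plus DMSO and 100% = medium plus DMSO without virus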); settings: HEK293 RL24 IRF3 luciferase reporter, at 10 µM, stronger effect = higher value
[8] = inhibitors of poly I:C-induced TLR3 signaling, primary screen, cell-based, poly I:C stimulus, luciferase, 10K MLSCN set (AID 602277;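 active means inhibition of the reporter signal at or above 50%; inactive means inhibition below 50%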); settings: HEK293-TLR3 RL24 IRF3 luciferase reporter, at 10 µM, stronger effect = higher value

Voltage-gated potassium channel subunit beta-2 (Rattus norvegicus), sequence (P62483 whole entry, looked up): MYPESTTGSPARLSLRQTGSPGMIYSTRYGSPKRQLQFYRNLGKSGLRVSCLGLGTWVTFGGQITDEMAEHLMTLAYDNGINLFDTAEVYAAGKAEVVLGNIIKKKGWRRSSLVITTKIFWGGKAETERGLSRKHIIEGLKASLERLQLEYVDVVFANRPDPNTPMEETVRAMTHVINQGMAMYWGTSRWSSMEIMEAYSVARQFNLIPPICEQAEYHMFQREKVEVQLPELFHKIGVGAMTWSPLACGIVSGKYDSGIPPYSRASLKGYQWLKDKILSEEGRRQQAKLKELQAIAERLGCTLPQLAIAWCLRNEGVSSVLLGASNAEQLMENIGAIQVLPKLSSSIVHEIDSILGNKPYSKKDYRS
Alpha-2C adrenergic receptor (Homo sapiens), sequence (P18825 whole entry, looked up): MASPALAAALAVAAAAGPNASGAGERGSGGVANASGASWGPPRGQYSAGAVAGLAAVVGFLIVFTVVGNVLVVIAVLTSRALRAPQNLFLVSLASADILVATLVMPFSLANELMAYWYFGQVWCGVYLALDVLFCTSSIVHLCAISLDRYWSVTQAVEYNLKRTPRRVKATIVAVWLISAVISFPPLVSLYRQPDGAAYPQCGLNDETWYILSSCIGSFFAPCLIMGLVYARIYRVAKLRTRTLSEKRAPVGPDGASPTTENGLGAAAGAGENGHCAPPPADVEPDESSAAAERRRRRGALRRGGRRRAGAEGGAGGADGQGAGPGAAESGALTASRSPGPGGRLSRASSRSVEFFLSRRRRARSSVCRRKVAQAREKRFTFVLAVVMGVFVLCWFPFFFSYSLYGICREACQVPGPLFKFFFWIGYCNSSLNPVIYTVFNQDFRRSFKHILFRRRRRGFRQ

Compound | cell count [1] | inhibition [1] | inhibition of aggregation [2] | nuclei count [2] | inhibition [3] | nuclei count [3] | fluorescence slope [4] | NADPH fluorescence slope [5] | slope [6] | inhibition [7] | inhibition [8]
O=C(c1ncn[nH]1)N1CCN(c2nc(-c3ccccc3)cs2)CC1 | 397 | 2.5% (inactive) | 2.5% (inactive) | 68.1% | 22.4% (inactive) | 111% | -0.387 (inactive) | -4.6e-06 (inactive) | 0.00549 (inactive) | -1.81% (inactive) | -36.8% (inactive)
CCCCN=CC1=C(O)C(C(=O)OC)C(C)(C)CC1=O (stereo not drawn) | 390 | -4.3% (inactive) | 10.6% (inactive) | 106% | -21.7% (inactive) | 123% | -0.392 (inactive) | -6.2e-07 (inactive) | 0.0055 (inactive) | -0.949% (inactive) | -9.49% (inactive)
CCN(CC)c1ccc2cc(-c3nc4ccccc4[nH]3)c(=O)oc2c1 | 437 | 11.7% (inactive) | 90.2% (active) | 98.9% | -74.3% (inactive) | 116% | -0.313 (inactive) | 4.5e-05 (inactive) | 0 (active) | 20.9% (inactive) | 32.6% (inactive)
c1ccn2c(SCc3ccc4c(c3)OCCO4)nnc2c1 | 793 | -10.5% (inactive) | 11.4% (inactive) | 88.9% | -56.4% (inactive) | 117% | -0.583 (inactive) | 5.1e-06 (inactive) | 0.00773 (inactive) | -29.2% (inactive) | -95% (inactive)
Cc1cc(C)nc(SCCS(=O)Cc2ccc(Cl)cc2)n1 (stereo not drawn) | 306 | -3.8% (inactive) | -16.7% (inactive) | 108% | 32.1% (inactive) | 95% | -0.503 (inactive) | 6.2e-06 (inactive) | 0.00559 (inactive) | 5.96% (inactive) | 8.92% (inactive)
CC(=O)Nc1ccc(S(=O)(=O)N2CCN=C2C)cc1 | 246 | 7.6% (inactive) | 14.3% (inactive) | 86.3% | -31.5% (inactive) | 83.1% | -0.62 (inactive) | -1.6e-05 (inactive) | 0.00377 (inactive) | 3.93% (inactive) | 19.7% (inactive)
COc1ccccc1CN1CC(C(=O)NCc2cccnc2)CC1=O (stereo not drawn) | 536 | -8% (inactive) | 4.9% (inactive) | 91.5% | -0.1% (inactive) | 113% | -0.502 (inactive) | -2.4e-05 (inactive) | 0.00742 (inactive) | 7.79% (inactive) | 29.2% (inactive)
O=c1oc2ccccc2c2nccnc12 | 410 | 2.1% (inactive) | 2.2% (inactive) | 104% | -5.2% (inactive) | 107% | -0.456 (inactive) | -3.3e-05 (inactive) | 0.00253 (inactive) | 5.7% (inactive) | 27.5% (inactive)
CC(C)(NC(=O)N1CCCC1)c1cccc(C(C)(C)NC(=O)N2CCCC2)c1 | 366 | -1.8% (inactive) | 34.8% (active) | 92.3% | 21.6% (inactive) | 83.8% | -0.381 (inactive) | 3e-05 (inactive) | 0.00445 (inactive) | 11.4% (inactive) | 30.1% (inactive)
CCOc1ccccc1C1NC(=O)NC(C)=C1C(=O)OC1CCCC1C (stereo not drawn) | 686 | 2.9% (inactive) | -3.3% (inactive) | 103% | 13.9% (inactive) | 99.1% | -0.488 (inactive) | -5e-05 (inactive) | 0.00539 (inactive) | 16.6% (inactive) | 22.2% (inactive)
CCC(C)(C)NC(=O)C(c1ccco1)N(C(=O)Cn1nnc2ccccc21)c1ccc2c(c1)OCO2 (stereo not drawn) | 497 | -25% (inactive) | 14.5% (inactive) | 86% | -10.4% (inactive) | 102% | -0.522 (inactive) | -2e-05 (inactive) | 0.00407 (inactive) | 14.6% (inactive) | 21% (inactive)
CCC(c1nnnn1Cc1ccco1)N(CCc1ccccc1)Cc1cc2cccc(C)c2[nH]c1=O (stereo not drawn) | 788 | -8.4% (inactive) | -2.2% (inactive) | 86.2% | -19.1% (inactive) | 110% | -0.396 (inactive) | -1.9e-05 (inactive) | 0.00487 (inactive) | 25.2% (inactive) | 31.5% (inactive)
COc1ccc(S(=O)(=O)N2CCSC2c2ccccc2)cc1 (stereo not drawn) | 449 | -3.1% (inactive) | -10.4% (inactive) | 106% | -84.6% (inactive) | 97.9% | -0.463 (inactive) | -3.5e-05 (inactive) | 0.00496 (inactive) | -1.99% (inactive) | 22.7% (inactive)
CC(C)CNS(=O)(=O)c1ccc(CCC(=O)N2CCOCC2)cc1 | 647 | 1.1% (inactive) | -3% (inactive) | 104% | -45.6% (inactive) | 104% | -0.471 (inactive) | -4.8e-05 (inactive) | 0.00694 (inactive) | 8.44% (inactive) | 21.1% (inactive)
C=CCn1c(SCC(=O)Nc2cccc(OC)c2)nnc1-c1cccnc1 | 619 | -4.8% (inactive) | 0.3% (inactive) | 118% | -52.7% (inactive) | 104% | -0.527 (inactive) | -9.5e-06 (inactive) | 0.00671 (inactive) | 10.5% (inactive) | 16.9% (inactive)
CCOC(=O)C1CCN(Cc2ccc(OC)c(C)c2OC)CC1 | 313 | -1.3% (inactive) | -10.2% (inactive) | 107% | -41.2% (inactive) | 108% | -0.539 (inactive) | -2.1e-05 (inactive) | 0.00556 (inactive) | -3.21% (inactive) | 7.91% (inactive)
COc1ccc(S(=O)(=O)N(C)C2CCN(C)CC2)cc1 | 843 | -2.3% (inactive) | -6.3% (inactive) | 128% | -73.5% (inactive) | 114% | -0.548 (inactive) | -5.5e-05 (inactive) | 0.00699 (inactive) | 7.34% (inactive) | 43.8% (inactive)
CCn1nnc(NC(=O)c2ccc(-c3ccc(Cl)cc3)o2)n1 | 391 | -6.7% (inactive) | -20% (inactive) | 129% | -101% (inactive) | 208% | -0.488 (inactive) | -7.1e-05 (inactive) | 0.00611 (inactive) | -111% (inactive) | -103% (inactive)
COc1ccc(NC2c3ncccc3C(=O)N2Cc2ccccc2)c(OC)c1 (stereo not drawn) | 480 | 1.6% (inactive) | -17% (inactive) | 116% | -31.3% (inactive) | 114% | -0.609 (inactive) | -9.3e-06 (inactive) | 0.00393 (inactive) | 7.6% (inactive) | 15.8% (inactive)
COc1ccc(CCNC(=O)C2CCN(C(=O)N(C)C)CC2)cc1OC | 618 | 0.9% (inactive) | 3.5% (inactive) | 44.3% | -74.3% (inactive) | 106% | -0.386 (inactive) | -1.9e-05 (inactive) | 0.00486 (inactive) | 6.71% (inactive) | -1.45% (inactive)
Cc1ccc2[nH]c(=O)c3cc(C(=O)NCCN4CCN(C)CC4)sc3c2c1 | 526 | -0.5% (inactive) | 2.4% (inactive) | 60% | -14.1% (inactive) | 116% | -0.229 (active) | -4.2e-06 (inactive) | 0.00573 (inactive) | 10.4% (inactive) | 90.4% (active)
CCCCCCc1ccc(-c2ncc(N)cn2)cc1 | 478 | 3.5% (inactive) | 26.5% (inactive) | 110% | -42.4% (inactive) | 109% | -0.509 (inactive) | 6.3e-06 (inactive) | 0.00484 (inactive) | -9.96% (inactive) | -78.9% (inactive)
CCC(=O)N(CCCN(C)C)c1nc(-c2cc(OC)ccc2OC)cs1 | 392 | 7.8% (inactive) | -4.4% (inactive) | 106% | -14.7% (inactive) | 116% | -0.623 (inactive) | -6.2e-05 (inactive) | 0.00293 (inactive) | 19.4% (inactive) | 27% (inactive)
CCOc1ccc(NC(=O)CSc2nnc(COc3c(C)cccc3C)o2)cc1 | 577 | 7.3% (inactive) | -15% (inactive) | 116% | -13.1% (inactive) | 115% | -0.567 (inactive) | -1.4e-05 (inactive) | 0.00747 (inactive) | 6.58% (inactive) | 30.3% (inactive)
CC1=C(C(=O)OC2CCCC2)C(c2ccc(C)o2)C2=C(CC(c3cccs3)CC2=O)N1 (stereo not drawn) | 346 | 3.5% (inactive) | -7.2% (inactive) | 81.1% | -10.5% (inactive) | 99% | -0.459 (inactive) | -5.5e-05 (inactive) | 0.00301 (inactive) | -5.28% (inactive) | 16.8% (inactive)
Cc1cc(C)c2c(n1)nn1c(N3CCN(c4cccc(Cl)c4)CC3)cc(C)nc21 | 458 | -7.1% (inactive) | 3.7% (inactive) | 97.9% | -60.1% (inactive) | 130% | -0.303 (inactive) | 1.1e-05 (inactive) | 0.00567 (inactive) | 9.81% (inactive) | 21.4% (inactive)
Cc1c(NC(=O)CSc2nnc3sc4ccccc4n23)c(=O)n(-c2ccccc2)n1C | 655 | 1% (inactive) | 16.2% (inactive) | 98.3% | -24.3% (inactive) | 101% | -0.555 (inactive) | 6.7e-05 (inactive) | 0.00649 (inactive) | 19.4% (inactive) | 24.6% (inactive)
Cc1cc(Cl)ccc1OCC(=O)Nn1c(C)ccc1C | 480 | -4.9% (inactive) | -6.4% (inactive) | 94.5% | -16.2% (inactive) | 136% | -0.525 (inactive) | -3.9e-05 (inactive) | 0.00483 (inactive) | 11.6% (inactive) | 15.5% (inactive)

Source: PubChem BioAssay
